In all, about 16,000 sequences were measured (“rpm ratio (pull-down/input)”: median about 0.94, highest 2% from about 1.7 on). The list comes from a sample in which the highest values are over-represented; it also holds similar and randomly drawn sequences.

The experiment deals with T1, MBP-FoxP1dN (Mus musculus, UniProt P58462 326-579).
T1 sequence: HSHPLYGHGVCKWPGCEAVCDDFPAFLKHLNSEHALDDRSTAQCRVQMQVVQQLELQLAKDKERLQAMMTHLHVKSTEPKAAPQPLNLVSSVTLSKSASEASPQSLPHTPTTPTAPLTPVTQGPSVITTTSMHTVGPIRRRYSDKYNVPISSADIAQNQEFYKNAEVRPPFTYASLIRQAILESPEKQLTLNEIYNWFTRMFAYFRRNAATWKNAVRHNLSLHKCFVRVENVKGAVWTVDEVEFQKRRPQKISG
As to the kind of experiment: PD-seq (MBP pull-down with sequencing); 20 mM Tris-HCl pH 7.5, 100 mM NaCl, 1.5 mM MgCl2, 0.4 uM protein, 0.1 uM dsDNA library, 30 min, room temperature, amylose pull-down; high values mean tight binding. To be noted: protein: recombinant; tags: His6-MBP; chain copies: 2; dsDNA, one strand shown. The method in brief: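 E. coli-expressed mouse FoxP3 or FoxP1 fragment, N-terminus removed and tagged with His6-MBP, was used at 0.4 µM against 0.1 µM of a Klenow-filled degenerate double-stranded DNA library. After 30 min at room temperature in Tris pH 7.5 buffer with NaCl and MgCl2, complexes were pulled down on amylose resin and washed three times. Binding is pull-down over input reads-per-million enrichment from pooled replicates of the proteinase K-released, PCR-barcoded, Illumina-sequenced DNA.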
“GATGATTGTTCTCCCAGCTGATGAATTGATGATGTCGAGTAAACAAATTTTCCTAATCTTTCTGTTCAAGCGCCATCTAC”: the binding signal was 1.39 RPM ratio (pull-down/input). With “GATGATTGTTCTCCCAGCTGATGAATTGTTGGTATCGAGTAAACAAATTTTCCTAATCTTTCTGTTCAAGCGCCATCTAC”, the binding signal was 1.92 RPM ratio (pull-down/input). As for “GATGATTGTTCTCCCAGCTGATGAATTCAGGTTCTCGAGTAAACAAATTTTCCTAATCTTTCTGTTCAAGCGCCATCTAC”, the binding signal was 0.857 RPM ratio (pull-down/input).

On to “GATGATTGTTCTCCCAGCTGATGAATTAAATGTTTCGAGTAAACAAATTTTCCTAATCTTTCTGTTCAAGCGCCATCTAC”, for which the binding signal is 1.3 RPM ratio (pull-down/input). As for “GATGATTGTTCTCCCAGCTGATGAATTTGGTGTATCGAGTAAACAAATTTTCCTAATCTTTCTGTTCAAGCGCCATCTAC”, the binding signal was 1.17 RPM ratio (pull-down/input). “GATGATTGTTCTCCCAGCTGATGAATTTATGTTATCGAGTAAACAAATTTTCCTAATCTTTCTGTTCAAGCGCCATCTAC”: the binding signal is 2.22 RPM ratio (pull-down/input). Take “GATGATTGTTCTCCCAGCTGATGAATTTGACCGATCGAGTAAACAAATTTTCCTAATCTTTCTGTTCAAGCGCCATCTAC”: the binding signal was 0.841 RPM ratio (pull-down/input). Turning to “GATGATTGTTCTCCCAGCTGATGAATTATTACGTTCGAGTAAACAAATTTTCCTAATCTTTCTGTTCAAGCGCCATCTAC”, the binding signal is 1.21 RPM ratio (pull-down/input). On to “GATGATTGTTCTCCCAGCTGATGAATTCCCACGATCGAGTAAACAAATTTTCCTAATCTTTCTGTTCAAGCGCCATCTAC”, for which the binding signal was 0.81 RPM ratio (pull-down/input).

For the sequence “GATGATTGTTCTCCCAGCTGATGAATTATCTGATTCGAGTAAACAAATTTTCCTAATCTTTCTGTTCAAGCGCCATCTAC”, the binding signal is 0.984 RPM ratio (pull-down/input). Turning to “GATGATTGTTCTCCCAGCTGATGAATTTATTCTATCGAGTAAACAAATTTTCCTAATCTTTCTGTTCAAGCGCCATCTAC”, the binding signal was 1.16 RPM ratio (pull-down/input).

For the sequence “GATGATTGTTCTCCCAGCTGATGAATTTCATAAATCGAGTAAACAAATTTTCCTAATCTTTCTGTTCAAGCGCCATCTAC”, the binding signal was 1.05 RPM ratio (pull-down/input). Consider “GATGATTGTTCTCCCAGCTGATGAATTGCCGTAATCGAGTAAACAAATTTTCCTAATCTTTCTGTTCAAGCGCCATCTAC”, for which the binding signal was 1.39 RPM ratio (pull-down/input).

As to “GATGATTGTTCTCCCAGCTGATGAATTTATCTGATCGAGTAAACAAATTTTCCTAATCTTTCTGTTCAAGCGCCATCTAC”, the binding signal was 1.07 RPM ratio (pull-down/input). As for “GATGATTGTTCTCCCAGCTGATGAATTTTAGCGCTCGAGTAAACAAATTTTCCTAATCTTTCTGTTCAAGCGCCATCTAC”, the binding signal is 0.826 RPM ratio (pull-down/input).

For “GATGATTGTTCTCCCAGCTGATGAATTAAAGGTCTCGAGTAAACAAATTTTCCTAATCTTTCTGTTCAAGCGCCATCTAC”, the binding signal was 0.774 RPM ratio (pull-down/input). Take “GATGATTGTTCTCCCAGCTGATGAATTCTCGGCCTCGAGTAAACAAATTTTCCTAATCTTTCTGTTCAAGCGCCATCTAC”: the binding signal is 0.731 RPM ratio (pull-down/input). “GATGATTGTTCTCCCAGCTGATGAATTAGTATTGTCGAGTAAACAAATTTTCCTAATCTTTCTGTTCAAGCGCCATCTAC”: the binding signal is 2.55 RPM ratio (pull-down/input).

Regarding “GATGATTGTTCTCCCAGCTGATGAATTTCTATTTTCGAGTAAACAAATTTTCCTAATCTTTCTGTTCAAGCGCCATCTAC”, the binding signal is 2.01 RPM ratio (pull-down/input).

Consider “GATGATTGTTCTCCCAGCTGATGAATTGCATCCCTCGAGTAAACAAATTTTCCTAATCTTTCTGTTCAAGCGCCATCTAC”, for which the binding signal is 1.46 RPM ratio (pull-down/input). In the case of “GATGATTGTTCTCCCAGCTGATGAATTTACGTCATCGAGTAAACAAATTTTCCTAATCTTTCTGTTCAAGCGCCATCTAC”, the binding signal is 1.45 RPM ratio (pull-down/input). With “GATGATTGTTCTCCCAGCTGATGAATTATCTTTCTCGAGTAAACAAATTTTCCTAATCTTTCTGTTCAAGCGCCATCTAC”, the binding signal was 0.948 RPM ratio (pull-down/input). As for “GATGATTGTTCTCCCAGCTGATGAATTCGGACCCTCGAGTAAACAAATTTTCCTAATCTTTCTGTTCAAGCGCCATCTAC”, the figure is 0.79 RPM ratio (pull-down/input); as for “GATGATTGTTCTCCCAGCTGATGAATTTATTACATCGAGTAAACAAATTTTCCTAATCTTTCTGTTCAAGCGCCATCTAC”, 1.21 RPM ratio (pull-down/input).

Consider “GATGATTGTTCTCCCAGCTGATGAATTATGTGTGTCGAGTAAACAAATTTTCCTAATCTTTCTGTTCAAGCGCCATCTAC”, for which the binding signal is 1.4 RPM ratio (pull-down/input). As for “GATGATTGTTCTCCCAGCTGATGAATTAATGTAATCGAGTAAACAAATTTTCCTAATCTTTCTGTTCAAGCGCCATCTAC”, the binding signal is 1.68 RPM ratio (pull-down/input).

As to “GATGATTGTTCTCCCAGCTGATGAATTTTAGAGCTCGAGTAAACAAATTTTCCTAATCTTTCTGTTCAAGCGCCATCTAC”, the binding signal was 0.77 RPM ratio (pull-down/input). In the case of “GATGATTGTTCTCCCAGCTGATGAATTTTTCATCTCGAGTAAACAAATTTTCCTAATCTTTCTGTTCAAGCGCCATCTAC”, the binding signal was 0.937 RPM ratio (pull-down/input). Next, “GATGATTGTTCTCCCAGCTGATGAATTCTGGACATCGAGTAAACAAATTTTCCTAATCTTTCTGTTCAAGCGCCATCTAC”: 0.937 RPM ratio (pull-down/input); “GATGATTGTTCTCCCAGCTGATGAATTTGTGAGCTCGAGTAAACAAATTTTCCTAATCTTTCTGTTCAAGCGCCATCTAC”: 0.999 RPM ratio (pull-down/input); “GATGATTGTTCTCCCAGCTGATGAATTAGCACCGTCGAGTAAACAAATTTTCCTAATCTTTCTGTTCAAGCGCCATCTAC”: 0.962 RPM ratio (pull-down/input).

As for “GATGATTGTTCTCCCAGCTGATGAATTTTATTGTTCGAGTAAACAAATTTTCCTAATCTTTCTGTTCAAGCGCCATCTAC”, the binding signal is 2.31 RPM ratio (pull-down/input).

The values above are taken from article PMC12820563, “FoxP3 forms a head-to-head dimer in vivo and stabilizes its multimerization on adjacent microsatellites”.
